In PubChem BioAssay (NCATS):
Unmarked numbers belong to inactive results. Inconclusive results are not listed. The source made the active and inactive calls. Unless noted, calls follow the shape of the dose curve; as a rule, active = well fitted curve in either direction with a large enough effect (not every such curve was filed as active); inconclusive = small, poorly fitted or top-dose-only effect, or another doubt; inactive = flat fitted curve, though single readings scatter.

How the values were obtained:
[1] = target: Lysosomal acid glucosylceramidase (Homo sapiens) (UniProt P04062); test: Glucocerebrosidase-p2 (AID 348; in the data active = potency below about 10 µM; also: potency is read from the fitted curve at half-maximal effect); conditions: purified GBA, blue fluorogenic substrate, 40 min
How it was run: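 Compounds titrated from 0.6 nM upwards against 0.2 nM enzyme in pH 5.9 citric acid/KH2PO4, taurocholate, tween-20; blue fluorogenic substrate 80 uM, 40 min room temperature, stopped and read Ex 365/Em 440 for AC50.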

[2] = AP1 Signaling Pathway (AID 357); conditions: ME-180 AP-1-bla reporter, EGF-induced, beta-lactamase ratio, 5 h; at 7.69 µM (top of the series) unless noted;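 also: ME-180 reporter cells stimulated with EGF at its EC50 level; % is scaled to controls: 0 for no effect and ±100 for the full control effect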
How it was run: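 Beta-lactamase reporter under AP-1 response element, ME-180 background. Stimulus: EC50 EGF. Compound exposure 5 h, 37 °C. Detection: CCF4, 2.5 h RT, 460/530 nm. Values: AC50 from titration.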

[3] = target: Cytochrome P450 1A2 (Homo sapiens) (UniProt P05177); test: p450-cyp1a2 (AID 410; calls by dose curve; also: potency is read from the fitted curve at half-maximal effect;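 as to activity change, negative = inhibition: -100% = full effect of reference inhibitor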); conditions: recombinant CYP1A2, luciferin-ME demethylation, luminescence; series mostly up to 11.4 µM
How it was run: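 Inhibition was calculated relative to 57 uM furafylline (full inhibition). The reaction used human CYP1A2 at 20nM with Luciferin-ME at its Km, 100uM, driven by an NADPH-regenerating system for 60 min at room temperature.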

[4] = Stat Signaling Pathway (AID 446); conditions: ME-180 SIE beta-lactamase reporter, IL-6 stimulated, 5 h; at 7.69 µM (top of the series) unless noted;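 also: ME-180 cervical cancer cells given 40 pM IL-6 alongside compound; SIE-controlled beta-lactamase reporter measured as 460/530 nm FRET emission ratio; % is scaled to controls: 0 for no effect and ±100 for the full control effect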
How it was run: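 ME-180 SIE-bla cells; overnight plating; cpd + IL-6 40 pM, 5 h, 37 C; LiveBLAzer 2.5 h RT; 460/530 nm emission ratio. Normalized to 300 pM IL-6 and 125 nM JAK inhibitor controls.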

[5] = target: Glucocorticoid receptor (Homo sapiens) (UniProt P04150); test: GR-GFP Redistribution (AID 450;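 active = compounds whose dose series gives a full or clear partial fitted curve of increased nuclear translocation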; also: potency is read from the fitted curve at half-maximal effect); conditions: U2OS GR-GFP nuclear translocation, laser cytometry, 2 h
[6] = target: Glucocorticoid receptor (Homo sapiens) (UniProt P04150); test: GR-EFC Redistribution (AID 451; calls by dose curve; also: potency is read from the fitted curve at half-maximal effect); conditions: CHO-K1 GR-EFC translocation, beta-gal luminescence, 2 h
How it was run: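 CHO-K1 cells stably expressing nuclear-localized β-gal enzyme acceptor and GR fused C-terminally to the enzyme donor fragment; ligand-driven nuclear translocation restores β-gal by complementation. Compounds titrated up to 46 uM final, 2 h at 37 °C; luminescence read.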

[7] = target: Mitogen-activated protein kinase 10 (Mus musculus) (UniProt Q61831); test: JNK3 AlphaScreen Assay (AID 530); conditions: JNK3 lysate, c-Jun phosphorylation; series mostly up to 11.4 µM;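 also: kinase came from lysate of stimulated human HepG2 cells; signal reports phosphorylation of biotinylated GST-cJun 1-79 at Ser73 with 10 µM ATP; % is scaled to controls: 0 for no effect and ±100 for the full control effect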
How it was run: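 JNK3 came from HepG2 lysates pre-activated with IL-1beta and TNF-alpha and phosphorylated biotinylated GST-cJun (1-79) at 10 uM ATP, pH 7.6, room temperature. Compounds were titrated. AlphaScreen signal used anti-phospho-cJun (Ser73) antibody.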

[8] = target: 3',5'-cyclic-AMP phosphodiesterase 4B (Homo sapiens) (UniProt Q07343); test: qHTS Assay for Inhibitors of PDE-IV (AID 607; active = well fitted activation curve with a large enough effect in the main read-out, with a control signal flat, not every such curve was filed as active; also: % of control where 0% means no effect); conditions: HEK293 ACTOne CNG channel cells, membrane potential fluorescence; series mostly up to 22.9 µM
How it was run: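 ACTOne HEK293 cells carry a modified cAMP-gated CNG channel and express endogenous PDE4; plated 1000 cells/well, compounds up to 22.9 uM final. Membrane-potential dye fluorescence (ex 535/em 590) was read; parental cells received 10 uM forskolin + 100 uM RO 20-1724.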

[9] = target: Cytochrome P450 3A4 (Homo sapiens) (UniProt P08684); test: qHTS Assay for Inhibitors and Substrates of Cytochrome P450 3A4 (AID 884; active = well fitted curve in the direction sought with a large enough effect; an effect the other way counts as inactive or inconclusive; also: potency is read from the fitted curve at half-maximal effect; nearly all actives have a fitted effect of over 50% in size); conditions: recombinant CYP3A4, Luciferin-PPXE luminescence; series mostly up to 57.1 µM
How it was run: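 20 nM human CYP3A4 with 25 uM Luciferin-PPXE (at KM) in 200 mM KPO4, preincubated 10 min with compound; NADPH regeneration started a 60 min RT reaction. Luciferin detected by luminescence, normalized to 57 uM ketoconazole as full inhibition.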

[10] = target: Cytochrome P450 3A4 (Homo sapiens) (UniProt P08684); test: qHTS Assay for Activators of Cytochrome P450 3A4 (AID 885; active = well fitted curve in the direction sought with a large enough effect; an effect the other way counts as inactive or inconclusive; also: nearly all actives have a fitted effect of over 65% in size); conditions: recombinant CYP3A4, Luciferin-PPXE luminescence, 60 min; series mostly up to 11.4 µM
How it was run: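 20nM CYP3A4 + 25uM Luciferin-PPXE (=KM), 200mM KPO4; cpd 10 min RT; NADPH regen, 60 min RT; stop w/ detection buffer, 20 min; luminescence. Normalized to 57 uM ketoconazole.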

[11] = target: Cytochrome P450 2C19 (Homo sapiens) (UniProt P33261); test: qHTS Assay for Inhibitors and Substrates of Cytochrome P450 2C19 (AID 899; active = well fitted curve in the direction sought with a large enough effect; an effect the other way counts as inactive or inconclusive; also: potency is read from the fitted curve at half-maximal effect; nearly all actives have a fitted effect of over 60% in size); conditions: recombinant CYP2C19, luciferin-H EGE luminescence; series mostly up to 11.4 µM
How it was run: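 NADPH-dependent conversion of Luciferin-H EGE (10uM, at KM) by 5nM enzyme in 50mM KPO4, 60 min at 37C following 10 min compound preincubation. Stopped with luciferin detection buffer; luminescence read after 20 min.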

[12] = target: Cytochrome P450 2D6 (Homo sapiens) (UniProt P10635); test: qHTS Assay for Inhibitors and Substrates of Cytochrome P450 2D6 (AID 891; active = well fitted curve in the direction sought with a large enough effect; an effect the other way counts as inactive or inconclusive; also: potency is read from the fitted curve at half-maximal effect; nearly all actives have a fitted effect of over 60% in size); conditions: recombinant CYP2D6, luciferin-ME EGE luminescence; series mostly up to 11.4 µM
How it was run: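 Human CYP2D6 (5 nM) with 30 uM Luciferin-ME EGE (at Km) in 100 mM KPO4, compound preincubated 10 min, then NADPH regeneration system for 60 min at room temperature. Luciferin read by luminescence; normalized to 1.43 uM quinidine.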

Sequence of Glucocorticoid receptor (Homo sapiens) (P04150 whole entry, looked up, the tested form may be a part): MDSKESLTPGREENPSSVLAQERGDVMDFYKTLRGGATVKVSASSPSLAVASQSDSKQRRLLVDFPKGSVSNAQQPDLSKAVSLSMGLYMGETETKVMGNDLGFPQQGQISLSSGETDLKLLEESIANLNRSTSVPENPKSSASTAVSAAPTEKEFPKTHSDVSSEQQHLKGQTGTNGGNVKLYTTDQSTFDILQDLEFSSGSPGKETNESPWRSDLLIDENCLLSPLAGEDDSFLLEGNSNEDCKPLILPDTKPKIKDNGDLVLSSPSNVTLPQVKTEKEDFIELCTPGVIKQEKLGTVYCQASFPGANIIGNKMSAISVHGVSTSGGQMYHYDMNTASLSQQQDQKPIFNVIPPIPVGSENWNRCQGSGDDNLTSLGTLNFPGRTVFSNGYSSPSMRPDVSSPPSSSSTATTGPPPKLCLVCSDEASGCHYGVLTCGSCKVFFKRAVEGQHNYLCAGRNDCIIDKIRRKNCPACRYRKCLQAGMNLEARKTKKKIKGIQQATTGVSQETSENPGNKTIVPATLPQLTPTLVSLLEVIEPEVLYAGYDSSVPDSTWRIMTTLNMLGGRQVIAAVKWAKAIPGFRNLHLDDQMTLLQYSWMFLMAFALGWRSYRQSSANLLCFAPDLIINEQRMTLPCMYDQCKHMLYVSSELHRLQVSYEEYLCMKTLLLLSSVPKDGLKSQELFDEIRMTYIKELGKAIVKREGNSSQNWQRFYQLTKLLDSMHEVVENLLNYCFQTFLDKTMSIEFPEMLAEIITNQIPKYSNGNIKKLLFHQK
Sequence of Lysosomal acid glucosylceramidase (Homo sapiens) (P04062 whole entry, looked up): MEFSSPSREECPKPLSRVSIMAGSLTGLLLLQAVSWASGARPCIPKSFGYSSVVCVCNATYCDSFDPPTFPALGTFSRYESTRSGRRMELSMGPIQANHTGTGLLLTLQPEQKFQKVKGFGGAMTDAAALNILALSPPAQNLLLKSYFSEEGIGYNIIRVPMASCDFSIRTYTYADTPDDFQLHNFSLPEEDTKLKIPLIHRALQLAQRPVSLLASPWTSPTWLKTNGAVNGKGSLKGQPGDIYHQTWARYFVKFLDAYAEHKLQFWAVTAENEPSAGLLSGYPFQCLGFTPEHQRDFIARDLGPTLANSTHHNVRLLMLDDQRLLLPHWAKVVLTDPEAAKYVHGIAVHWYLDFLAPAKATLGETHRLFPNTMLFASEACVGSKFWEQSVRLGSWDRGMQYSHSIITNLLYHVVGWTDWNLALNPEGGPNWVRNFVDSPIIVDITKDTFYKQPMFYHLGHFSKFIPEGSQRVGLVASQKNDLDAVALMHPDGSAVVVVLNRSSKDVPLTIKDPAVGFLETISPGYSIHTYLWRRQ
Sequence of 3',5'-cyclic-AMP phosphodiesterase 4B (Homo sapiens) (Q07343 whole entry, looked up): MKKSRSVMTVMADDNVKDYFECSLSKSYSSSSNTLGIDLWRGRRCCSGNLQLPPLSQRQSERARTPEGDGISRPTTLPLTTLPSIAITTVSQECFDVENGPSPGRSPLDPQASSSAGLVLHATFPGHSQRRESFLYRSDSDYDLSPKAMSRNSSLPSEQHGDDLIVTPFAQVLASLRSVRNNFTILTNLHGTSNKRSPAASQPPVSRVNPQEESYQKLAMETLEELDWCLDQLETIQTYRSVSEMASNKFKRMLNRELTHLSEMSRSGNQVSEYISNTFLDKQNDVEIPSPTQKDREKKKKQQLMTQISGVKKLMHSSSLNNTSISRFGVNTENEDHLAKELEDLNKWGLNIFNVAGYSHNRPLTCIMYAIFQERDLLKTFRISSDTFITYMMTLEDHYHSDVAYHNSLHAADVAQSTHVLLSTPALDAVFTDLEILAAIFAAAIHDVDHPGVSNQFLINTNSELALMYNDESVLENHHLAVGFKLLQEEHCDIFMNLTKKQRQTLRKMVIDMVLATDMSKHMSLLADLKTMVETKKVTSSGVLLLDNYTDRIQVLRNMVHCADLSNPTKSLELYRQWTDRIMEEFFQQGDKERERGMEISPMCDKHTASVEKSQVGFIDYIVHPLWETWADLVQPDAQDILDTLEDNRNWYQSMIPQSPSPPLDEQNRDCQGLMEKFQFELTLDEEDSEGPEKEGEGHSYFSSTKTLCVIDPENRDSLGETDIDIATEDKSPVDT
Sequence of Cytochrome P450 3A4 (Homo sapiens) (P08684 whole entry, looked up): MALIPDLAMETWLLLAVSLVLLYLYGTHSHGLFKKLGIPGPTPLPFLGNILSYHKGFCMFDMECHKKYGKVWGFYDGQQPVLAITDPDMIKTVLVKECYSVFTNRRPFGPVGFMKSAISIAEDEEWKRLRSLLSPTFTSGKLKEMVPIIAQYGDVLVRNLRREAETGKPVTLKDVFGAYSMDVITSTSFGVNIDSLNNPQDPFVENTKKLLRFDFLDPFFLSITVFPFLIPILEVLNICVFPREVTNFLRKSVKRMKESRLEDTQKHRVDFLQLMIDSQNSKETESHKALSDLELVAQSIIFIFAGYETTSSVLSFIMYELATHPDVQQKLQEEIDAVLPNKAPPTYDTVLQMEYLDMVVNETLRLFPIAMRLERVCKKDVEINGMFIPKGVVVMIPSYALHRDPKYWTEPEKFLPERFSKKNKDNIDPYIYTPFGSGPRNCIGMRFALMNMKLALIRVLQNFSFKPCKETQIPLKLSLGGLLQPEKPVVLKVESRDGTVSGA
Sequence of Cytochrome P450 1A2 (Homo sapiens) (P05177 whole entry, looked up): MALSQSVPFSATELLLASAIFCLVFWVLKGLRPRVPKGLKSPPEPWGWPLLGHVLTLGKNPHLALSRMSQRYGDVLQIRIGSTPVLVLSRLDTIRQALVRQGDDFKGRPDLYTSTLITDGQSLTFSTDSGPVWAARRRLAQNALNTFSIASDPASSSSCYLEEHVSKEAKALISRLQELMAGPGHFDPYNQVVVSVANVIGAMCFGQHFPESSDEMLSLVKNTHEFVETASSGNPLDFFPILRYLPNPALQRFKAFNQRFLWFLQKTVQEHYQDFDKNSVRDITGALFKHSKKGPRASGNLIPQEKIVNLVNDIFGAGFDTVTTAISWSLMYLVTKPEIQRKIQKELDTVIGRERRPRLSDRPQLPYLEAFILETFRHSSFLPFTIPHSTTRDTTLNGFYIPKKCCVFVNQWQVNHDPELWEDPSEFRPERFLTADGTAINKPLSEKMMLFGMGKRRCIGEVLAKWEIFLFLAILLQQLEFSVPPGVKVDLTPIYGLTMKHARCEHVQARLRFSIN
Sequence of Cytochrome P450 2C19 (Homo sapiens) (P33261 whole entry, looked up): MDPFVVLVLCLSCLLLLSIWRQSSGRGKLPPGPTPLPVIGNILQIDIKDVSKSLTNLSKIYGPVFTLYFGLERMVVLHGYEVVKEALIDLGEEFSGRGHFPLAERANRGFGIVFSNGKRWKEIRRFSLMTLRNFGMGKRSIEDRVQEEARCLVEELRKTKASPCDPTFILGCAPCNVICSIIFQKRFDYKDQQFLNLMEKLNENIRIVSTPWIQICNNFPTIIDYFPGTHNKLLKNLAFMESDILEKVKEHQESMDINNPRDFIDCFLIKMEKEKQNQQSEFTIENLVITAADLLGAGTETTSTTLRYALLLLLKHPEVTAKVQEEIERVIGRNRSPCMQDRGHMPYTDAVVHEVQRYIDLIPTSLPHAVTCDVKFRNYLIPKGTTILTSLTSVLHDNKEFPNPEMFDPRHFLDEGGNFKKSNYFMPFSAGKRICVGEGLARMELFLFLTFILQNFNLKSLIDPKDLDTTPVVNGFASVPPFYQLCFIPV
Sequence of Cytochrome P450 2D6 (Homo sapiens) (P10635 whole entry, looked up): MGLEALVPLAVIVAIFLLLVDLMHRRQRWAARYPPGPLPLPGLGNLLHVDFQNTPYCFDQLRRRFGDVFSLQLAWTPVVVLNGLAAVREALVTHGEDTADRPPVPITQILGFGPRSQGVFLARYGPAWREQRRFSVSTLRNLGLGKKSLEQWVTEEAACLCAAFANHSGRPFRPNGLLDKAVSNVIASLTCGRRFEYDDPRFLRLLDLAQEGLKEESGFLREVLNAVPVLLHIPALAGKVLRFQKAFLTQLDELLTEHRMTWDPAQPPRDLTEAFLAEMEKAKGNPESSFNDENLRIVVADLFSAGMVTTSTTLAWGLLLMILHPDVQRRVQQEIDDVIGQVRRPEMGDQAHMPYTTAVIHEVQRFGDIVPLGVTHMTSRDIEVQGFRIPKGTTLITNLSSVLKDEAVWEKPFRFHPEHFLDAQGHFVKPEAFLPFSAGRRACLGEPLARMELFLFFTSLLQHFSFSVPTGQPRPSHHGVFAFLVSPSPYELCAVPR

| Compound | Potency [1] | activity change, negative = inhibition [2] [%] | Potency [3] | activity, negative = inhibition [4] [%] | Potency [5] [µM] | Potency [6] [µM] | Potency [7] | Potency [8] | Potency [9] | Potency [10] | Potency [11] | Potency [12] | activity change, negative = inhibition [3] |
| --- | --- | --- | --- | --- | --- | --- | --- | --- | --- | --- | --- | --- | --- |
| O=C(c1ccccc1)[C@H](Nc1ccc2ccccc2c1)c1ccccc1 | > 11.4 µM | 23.6 | 0.794 µM (active) | -0.0129 | > 46 | > 9.22 | inactive | inactive | 3.16 µM (active) | inactive | – | – | – |
| c1ccc2sc(SCSc3nc4ccccc4s3)nc2c1 | > 11.4 µM | -1.38 | 3.98 µM (active) | 2.46 | > 46 | > 9.22 | inactive | inactive | 3.16 µM (active) | inactive | 1.26 µM (active) | – | – |
| N#CCCn1c(=O)c(-c2ccccc2)nc2cnc(OCc3ccccc3)nc21 | > 11.4 µM | -17.7 | 3.16 µM (active) | -1.68 | > 9.22 | > 46 | inactive | inactive | – | inactive | – | – | – |
| Cc1ccc2nc(N/N=C\c3cccc(C)n3)cc(C)c2c1 | > 11.4 µM | -4.58 | 0.631 µM (active) | 7.26 | > 46 | > 9.22 | inactive | inactive | – | inactive | – | 3.16 µM (active) | – |
| CO[C@@H]1/C=C\O[C@@]2(C)Oc3c(C)c(O)c4c(c3C2=O)C(=N[C@H]2CC[C@H](O)O[C@@H]2C)C=C(NC(=O)/C(C)=C\C(=O)[C@@H]2C[C@@H]2[C@@H](O)[C@H](C)[C@@H](O)[C@H](C)[C@H](OC(C)=O)[C@@H]1C)C4=O | > 11.4 µM | 26.3 | inactive | -2.6 | > 46 | > 9.22 | inactive | inactive | 1.26 µM (active) | inactive | 2.51 µM (active) | – | – |
| Cc1ccc(S(=O)(=O)O[C@H]2C[C@@H](C(C)(C)C)CC[C@@H]2c2ccccc2)cc1 | > 11.4 µM | 7.67 | – | 4.83 | > 46 | > 9.22 | inactive | inactive | – | inactive | 3.16 µM (active) | – | -22.8% [at 2.29 µM] |
| Cn1ncc2c(Nc3cccc(Cl)c3)nc(Nc3cccc(Cl)c3)nc21 | 7.36 µM (active) | -0.941 | 3.98 µM (active) | 4.09 | > 46 | > 9.22 | inactive | inactive | – | inactive | – | – | – |
